CHO-K1 Ca antag = counter-screen for M1 antagonists: effect in parental CHO-K1 cells; ATP-induced calcium, Fluo-8 fluorescence; inhibition, % at 3 µM; 0.6% of 360,000 active;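 active = inhibition above a per-plate cutoff, the plate's mean sample inhibition plus 3 SD, cut at about 24% in these data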
M1 antag = blocks human M1 muscarinic receptor. CHO-K1 hM1, Fluo-8 calcium fluorescence, ACh EC80 antagonist. inhibition, % at 3 µM. 1.3% of 360,000 active;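 active = percent inhibition above its own plate's cutoff, namely the mean of that plate's compound wells plus 3 SD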;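 note: peak over basal fluorescence ratio during 140 s after agonist addition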
Target sequence (P11229 whole entry, looked up): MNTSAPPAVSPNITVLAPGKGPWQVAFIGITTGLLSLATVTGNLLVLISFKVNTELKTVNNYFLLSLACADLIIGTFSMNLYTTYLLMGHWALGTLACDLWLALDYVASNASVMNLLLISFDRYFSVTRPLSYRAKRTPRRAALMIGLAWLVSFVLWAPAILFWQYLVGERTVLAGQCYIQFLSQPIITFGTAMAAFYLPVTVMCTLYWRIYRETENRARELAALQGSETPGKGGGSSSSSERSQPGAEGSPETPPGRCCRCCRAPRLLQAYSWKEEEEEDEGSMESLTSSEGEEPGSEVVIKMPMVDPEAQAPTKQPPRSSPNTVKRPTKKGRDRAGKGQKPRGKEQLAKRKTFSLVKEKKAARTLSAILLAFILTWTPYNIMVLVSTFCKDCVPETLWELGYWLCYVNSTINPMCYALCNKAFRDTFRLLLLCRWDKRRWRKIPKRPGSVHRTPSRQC
M1 ag parental = M1 agonist counterscreen hit in parental CHO-K1 cells; Fluo-8 calcium fluorescence; scaled to maximal ATP response, vehicle zero; activation, % at 3 µM; 0.48% of 360,000 active; in the data active = activation above about 15%;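 note: untransfected CHO-K1 host cells lacking M1 receptor as counterscreen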
CHO-K1 Ca PAM = M1 PAM counterscreen hit in parental CHO-K1 cells; ATP EC20, Fluo-8 calcium fluorescence; 0% at ATP EC20, 100% at ATP max; activation, % at 3 µM; 0.02% of 360,000 active; AID 602247;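 active = activation above the run cutoff, the mean activation of all test compounds plus 3 SD, cut at about 40% in these data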;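 note: peak over basal fluorescence ratio in a 140 s read after ATP addition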
CHRM1 agonist = activates human CHRM1 receptor. CHO-K1 hM1, Fluo-8 calcium fluorescence, agonist mode; 0% DMSO, 100% acetylcholine EC100. activation, % at 3 µM. 0.33% of 360,000 active;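 active = activation above the run's mean compound activation plus 3 SD, cut at about 16% in these data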;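 note: peak over basal fluorescence ratio within a 140 s kinetic read after compound addition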
CHRM1 PAM = potentiates human M1 receptor response to acetylcholine. CHO-K1 hM1, Fluo-8 calcium fluorescence, ACh EC20; 0% = ACh EC20, 100% = maximal ACh. 0.088% of 360,000 active. P11229. activation, % at 3 µM; in the data active = activation above about 19%, passing the limit was not always enough
Numbers stand for hits. In the library only some 2.4% were active in any assay of this set; here they are far more common.

How did Cc1ccccc1CSc1nnc(-c2ccncc2)o1 do in these assays?
CHO-K1 Ca antag: inactive; M1 antag: inactive; M1 ag parental: 24; CHO-K1 Ca PAM: inactive; CHRM1 agonist: inactive; CHRM1 PAM: inactive

Results for Cc1ccc(OC(C)C(=O)OCC(=O)Nc2sccc2C(N)=O)cc1 (stereo not drawn) ?
CHO-K1 Ca antag: inactive; M1 antag: inactive; M1 ag parental: 15; CHO-K1 Ca PAM: inactive; CHRM1 agonist: inactive; CHRM1 PAM: inactive

How did O=C(NC(=S)NNC(=O)c1ccccc1O)c1ccc(F)cc1 do in these assays?
CHO-K1 Ca antag: inactive; M1 antag: inactive; M1 ag parental: 30; CHO-K1 Ca PAM: inactive; CHRM1 agonist: 33; CHRM1 PAM: inactive

Results for COc1ccccc1C(=O)NNC(=O)c1ccc(Br)o1 ?
CHO-K1 Ca antag: inactive; M1 antag: inactive; M1 ag parental: inactive; CHO-K1 Ca PAM: inactive; CHRM1 agonist: inactive; CHRM1 PAM: inactive

Results for COc1ccc(Cl)cc1Cn1c(C)c(C(=O)NCc2cccc([N+](=O)[O-])c2)sc1=O ?
CHO-K1 Ca antag: inactive; M1 antag: 80.0; M1 ag parental: inactive; CHO-K1 Ca PAM: inactive; CHRM1 agonist: inactive; CHRM1 PAM: inactive

How did COc1cccc(N2CCN(S(=O)(=O)c3ccc4c(c3)N(C(C)=O)CCO4)CC2)c1 do in these assays?
CHO-K1 Ca antag: inactive; M1 antag: inactive; M1 ag parental: inactive; CHO-K1 Ca PAM: inactive; CHRM1 agonist: inactive; CHRM1 PAM: inactive

What do the screens show for `CS(=O)(=O)N(CC(=O)NC1CCCC1)c1ccc2c(c1)OCCO2`?
CHO-K1 Ca antag: inactive; M1 antag: 35; M1 ag parental: inactive; CHO-K1 Ca PAM: inactive; CHRM1 agonist: inactive; CHRM1 PAM: inactive

How did COc1ccc(Cc2nnc(NC(=O)c3ccc(C)cc3)s2)cc1OC do in these assays?
CHO-K1 Ca antag: inactive; M1 antag: inactive; M1 ag parental: inactive; CHO-K1 Ca PAM: inactive; CHRM1 agonist: inactive; CHRM1 PAM: inactive

What do the screens show for `CCOc1ccc(NC(=O)CN2CCN(C3c4ccccc4-c4ccccc43)CC2)cc1`?
CHO-K1 Ca antag: inactive; M1 antag: inactive; M1 ag parental: inactive; CHO-K1 Ca PAM: inactive; CHRM1 agonist: inactive; CHRM1 PAM: inactive

How did Cc1ccc(C(=O)CSC2=C(C#N)C(c3ccco3)CC(=O)N2)c(C)c1 (stereo not drawn) do in these assays?
CHO-K1 Ca antag: inactive; M1 antag: inactive; M1 ag parental: 15.7; CHO-K1 Ca PAM: inactive; CHRM1 agonist: 37.0; CHRM1 PAM: inactive

What do the screens show for `COCCN(C(=S)Nc1cc(C)cc(C)c1)C(C)c1ccco1` (stereo not drawn)?
CHO-K1 Ca antag: inactive; M1 antag: inactive; M1 ag parental: inactive; CHO-K1 Ca PAM: inactive; CHRM1 agonist: inactive; CHRM1 PAM: 26

Results for Cc1cc(Cl)ccc1C(O)c1ncc(-c2cccc(C(F)(F)F)c2)[nH]1 (stereo not drawn) ?
CHO-K1 Ca antag: inactive; M1 antag: inactive; M1 ag parental: inactive; CHO-K1 Ca PAM: inactive; CHRM1 agonist: inactive; CHRM1 PAM: inactive

What do the screens show for `COc1ccc(COC(=O)C2CCN(S(=O)(=O)c3ccc(OC)c(OC)c3)CC2)cc1`?
CHO-K1 Ca antag: inactive; M1 antag: inactive; M1 ag parental: inactive; CHO-K1 Ca PAM: inactive; CHRM1 agonist: inactive; CHRM1 PAM: inactive

What do the screens show for `CC1CCN(CCC(=O)N2CCCc3c2c(=O)oc2ccc(O)cc32)CC1`?
CHO-K1 Ca antag: inactive; M1 antag: inactive; M1 ag parental: inactive; CHO-K1 Ca PAM: inactive; CHRM1 agonist: inactive; CHRM1 PAM: inactive

How did CCCCn1nnnc1C(c1ccccc1)N1CCN(C/C=C/c2ccccc2)CC1 (stereo not drawn) do in these assays?
CHO-K1 Ca antag: inactive; M1 antag: 53; M1 ag parental: inactive; CHO-K1 Ca PAM: inactive; CHRM1 agonist: inactive; CHRM1 PAM: inactive

How did COc1ccc(CCC(=O)NCCS(=O)(=O)N2CCN(c3ccccc3)CC2)cc1 do in these assays?
CHO-K1 Ca antag: inactive; M1 antag: inactive; M1 ag parental: inactive; CHO-K1 Ca PAM: inactive; CHRM1 agonist: inactive; CHRM1 PAM: inactive

What do the screens show for `CCc1ccc(Cn2nnc(C(=O)Nc3cccc(C)c3)c2N)cc1`?
CHO-K1 Ca antag: inactive; M1 antag: inactive; M1 ag parental: inactive; CHO-K1 Ca PAM: inactive; CHRM1 agonist: inactive; CHRM1 PAM: inactive

How did COc1cccc(OC)c1C(=O)Nc1ccc2c(c1)Cc1ccccc1-2 do in these assays?
CHO-K1 Ca antag: inactive; M1 antag: inactive; M1 ag parental: inactive; CHO-K1 Ca PAM: inactive; CHRM1 agonist: inactive; CHRM1 PAM: inactive

How did O=[N+]([O-])c1ccccc1Nc1cccnc1 do in these assays?
CHO-K1 Ca antag: inactive; M1 antag: inactive; M1 ag parental: inactive; CHO-K1 Ca PAM: inactive; CHRM1 agonist: inactive; CHRM1 PAM: inactive

What do the screens show for `N#CC1=C(N)Oc2cc(N)ccc2C1c1ccccc1Cl` (stereo not drawn)?
CHO-K1 Ca antag: inactive; M1 antag: inactive; M1 ag parental: inactive; CHO-K1 Ca PAM: inactive; CHRM1 agonist: inactive; CHRM1 PAM: inactive

What do the screens show for `CC1(C)CC(=O)C(C=NCCN2CCN(C3CC(=O)N(c4cccc(Br)c4)C3=O)CC2)=C(O)C1` (stereo not drawn)?
CHO-K1 Ca antag: inactive; M1 antag: inactive; M1 ag parental: inactive; CHO-K1 Ca PAM: inactive; CHRM1 agonist: inactive; CHRM1 PAM: inactive

How did Cc1cc(/C=C2\C(=N)N3N=C(c4ccco4)SC3=NC2=O)c(C)n1Cc1ccccc1 do in these assays?
CHO-K1 Ca antag: inactive; M1 antag: 52; M1 ag parental: inactive; CHO-K1 Ca PAM: inactive; CHRM1 agonist: 42; CHRM1 PAM: inactive

Results for CCOC(=O)C1CCCN(C(=O)c2cc(C)oc2C)CC1 (stereo not drawn) ?
CHO-K1 Ca antag: inactive; M1 antag: inactive; M1 ag parental: inactive; CHO-K1 Ca PAM: inactive; CHRM1 agonist: inactive; CHRM1 PAM: inactive

Results for c1ccc2[nH]c(Cn3nnc4ccccc43)nc2c1 ?
CHO-K1 Ca antag: inactive; M1 antag: inactive; M1 ag parental: inactive; CHO-K1 Ca PAM: inactive; CHRM1 agonist: inactive; CHRM1 PAM: inactive

Results for CC1=CC(=O)C(C(C)C)=C/C1=N/OS(=O)(=O)c1ccccc1 ?
CHO-K1 Ca antag: 50.2; M1 antag: 61.3; M1 ag parental: 20.2; CHO-K1 Ca PAM: inactive; CHRM1 agonist: inactive; CHRM1 PAM: inactive

Results for O=C(CCN1CCN(Cc2ccccc2)CC1)NNC(=O)Nc1cccc(C(F)(F)F)c1 ?
CHO-K1 Ca antag: inactive; M1 antag: inactive; M1 ag parental: inactive; CHO-K1 Ca PAM: inactive; CHRM1 agonist: inactive; CHRM1 PAM: inactive

What do the screens show for `Nc1c2c(nc3ccccc13)CSCC2`?
CHO-K1 Ca antag: inactive; M1 antag: inactive; M1 ag parental: inactive; CHO-K1 Ca PAM: inactive; CHRM1 agonist: inactive; CHRM1 PAM: inactive

What do the screens show for `Cc1cc(C)c(C#N)c(SCc2nnc(-c3ccccc3[N+](=O)[O-])o2)n1`?
CHO-K1 Ca antag: inactive; M1 antag: 43; M1 ag parental: inactive; CHO-K1 Ca PAM: inactive; CHRM1 agonist: inactive; CHRM1 PAM: inactive
